Test systems include HCT-15 colon; HT29 colon; SNB-75 CNS; SNB-19 CNS; U251 CNS; PC-3 prostate; SK-MEL-5 melanoma; UACC-62 melanoma; LOX IMVI melanoma; SK-MEL-28 melanoma.
Assay in all cases: NCI-60 one-dose screen, 48 h (100 = growth as untreated, 0 = no growth, -100 = all killed)
Holding throughout (settings): 10 µM unless noted

The panel holds about 83,000 compounds, 20% with a hit somewhere; the sample as a whole holds those more often.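 Percent growth is the endpoint: 0 to 100 indicates growth inhibition (40 means 60% inhibition), 0 means no net growth, and negative values indicate cell death.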 Unmarked numbers belong to inactive results. Activity calls are given as the source filed them. Rule for the calls: active = growth percent below 10; inactive = the rest.

For `CC(CN1CCN(C)CC1)CN1c2ccccc2Sc2ccc(C(F)(F)F)cc21` (stereo not given), the growth in the assay with HCT-15 colon was 6.79% (active); in the assay with HT29 colon, -49.9% (active); in the assay with SNB-75 CNS, 45.5%; with SNB-19 CNS, 63.1%; with U251 CNS, 1% (active); in the assay on PC-3 prostate, 31.3%. Besides, the growth with SK-MEL-5 melanoma is -82.7% (active); in the assay with UACC-62 melanoma, -40.4% (active); in the assay on LOX IMVI melanoma it was -2.88% (active); in the assay with SK-MEL-28 melanoma it was 22.4%.

In the case of `Cc1cc(C)c(C#N)c(SCC(=O)c2sc3c(C#N)c(C)cc(C)[n+]3c2[O-])n1`, the growth in the assay with HCT-15 colon was 15.9%; with HT29 colon, -26.1% (active); in the assay on SNB-75 CNS, 9% (active); with SNB-19 CNS it was 75.5%; in the assay on U251 CNS it was 7.69% (active); in the assay with PC-3 prostate, 24%. In addition, the growth in the assay with SK-MEL-5 melanoma is 10.8%; with UACC-62 melanoma, 47.9%; in the assay with LOX IMVI melanoma it was 20.4%; in the assay on SK-MEL-28 melanoma it was 30.3%.

As to `CSC1=NC(=Nc2c(C)cccc2C)C2(CCC(C(C)(C)C)CC2)N1c1ccc(Cl)cc1` (stereo not given), the growth was 31.9% in the assay with HCT-15 colon; 25.5% with HT29 colon; 74.8% in the assay on SNB-75 CNS; 75.3% in the assay with SNB-19 CNS; 30.6% in the assay with U251 CNS; 47.9% in the assay on PC-3 prostate. Besides, the growth in the assay on SK-MEL-5 melanoma is 47.6%; with UACC-62 melanoma, 73.8%; with LOX IMVI melanoma it was 20.8%; with SK-MEL-28 melanoma, 79.5%.

As for `Fc1ccc(-c2nnc(N3CCOCC3)c3ccccc23)cc1`, the growth is 99.1% with HCT-15 colon; 111% with HT29 colon; 101% in the assay on SNB-75 CNS; 88.8% in the assay on SNB-19 CNS; 108% in the assay on U251 CNS; 95.8% in the assay on PC-3 prostate. Moreover, the growth with SK-MEL-5 melanoma is 96.9%; in the assay with UACC-62 melanoma, 96.1%; with LOX IMVI melanoma it was 104%; with SK-MEL-28 melanoma it was 106%.

For the molecule `CCSc1ccc([C@@H]2[C@@H](O)C(=O)N2c2cc(OC)c(OC)c(OC)c2)cc1`, the growth in the assay with HCT-15 colon was 14.1%; with HT29 colon it was 9.27% (active); with SNB-75 CNS, 85.8%; with SNB-19 CNS it was 35.5%; with U251 CNS, 21%; with PC-3 prostate, 28.1%. The growth was 0.317% (active) in the assay with SK-MEL-5 melanoma, 40.4% in the assay with UACC-62 melanoma, 25.9% with LOX IMVI melanoma and 71% with SK-MEL-28 melanoma.

For `C/C(CC(=O)NNc1ccc([N+](=O)[O-])cc1)=N\Nc1ccc([N+](=O)[O-])cc1`, the growth is 49.6% in the assay with HCT-15 colon; 71.4% in the assay with HT29 colon; 97.3% with SNB-75 CNS; 104% with SNB-19 CNS; 78.5% with U251 CNS; 54.7% with PC-3 prostate. The growth in the assay with SK-MEL-5 melanoma was 59.4%; with UACC-62 melanoma, 9.12% (active); in the assay with LOX IMVI melanoma it was 70.3%; in the assay with SK-MEL-28 melanoma, 114%.

As to `Fc1cnccc1-c1nc2ccc3[nH]ncc3c2c2c1CCCC2`, the growth was 12.4% in the assay on HCT-15 colon; 25.4% with HT29 colon; -25.5% (active) in the assay on SNB-75 CNS; 44.2% in the assay on SNB-19 CNS; 29.6% in the assay with U251 CNS; 27.1% with PC-3 prostate. The growth was 29% in the assay with SK-MEL-5 melanoma, 17.3% in the assay on UACC-62 melanoma, 22.8% with LOX IMVI melanoma and 24.3% in the assay with SK-MEL-28 melanoma.

Regarding `NC(=Nc1ccccc1)SCCCSC(N)=Nc1ccccc1`, the growth in the assay on HCT-15 colon was 82.4%; in the assay on HT29 colon, 93.9%; in the assay with SNB-75 CNS, 78.4%; in the assay with SNB-19 CNS, 95.8%; with U251 CNS it was 95.6%; in the assay on PC-3 prostate, 74.7%. Further, the growth in the assay on SK-MEL-5 melanoma is 85.5%; in the assay with UACC-62 melanoma, 73.4%; with LOX IMVI melanoma, 86.7%; with SK-MEL-28 melanoma, 106%.

Consider `CCCc1cc2c(cc1CN(Cc1cc3c(cc1CCC)OCO3)C(=N)OCC)OCO2`, for which the growth in the assay with HCT-15 colon was 94.8%; in the assay with HT29 colon, 52.4%; in the assay with SNB-75 CNS it was 95.6%; in the assay with SNB-19 CNS it was 94%; in the assay on U251 CNS, 67.3%; in the assay on PC-3 prostate it was 59.3%. Also, the growth was 88.8% in the assay with SK-MEL-5 melanoma, 77.2% with UACC-62 melanoma, 83.6% with LOX IMVI melanoma and 102% with SK-MEL-28 melanoma.

`CC(=O)c1c(C)nc(-c2cc(C)cc(Cl)c2)nc1-c1cccc(Oc2ccccc2)c1`: the growth in the assay with HCT-15 colon was 60.2%; in the assay with HT29 colon, 39.5%; in the assay with SNB-75 CNS it was 72.4%; in the assay with SNB-19 CNS, 79.3%; in the assay with U251 CNS, 76.1%; in the assay with PC-3 prostate, 53.4%. Besides, the growth with SK-MEL-5 melanoma is 77.1%; in the assay with UACC-62 melanoma it was 52.1%; in the assay on LOX IMVI melanoma it was 78.4%; with SK-MEL-28 melanoma, 76.2%.

For `CCCN(CCC)CC(O)COc1ccccc1C(=O)Nc1ccccc1` (stereo not given), the growth in the assay on HCT-15 colon is 72.8%; in the assay with HT29 colon, 71.3%; with SNB-75 CNS, 56.2%; in the assay on SNB-19 CNS it was 94.6%; in the assay with U251 CNS, 60.4%; in the assay with PC-3 prostate it was 70.2%. Besides, the growth in the assay with SK-MEL-5 melanoma is 53.3%; in the assay on UACC-62 melanoma, 48.1%; in the assay with LOX IMVI melanoma, 56.8%; in the assay on SK-MEL-28 melanoma it was 65.2%.

Consider `COc1cc(C2CC(c3ccc(Cl)cc3)=NN2C=O)ccc1OS(=O)(=O)c1ccc(C)cc1` (stereo not given), for which the growth in the assay with HCT-15 colon was 89.7%; in the assay on HT29 colon it was 99.3%; with SNB-75 CNS, 91.5%; in the assay on SNB-19 CNS, 86.7%; with U251 CNS, 91%; in the assay on PC-3 prostate it was 94.4%. Further, the growth is 86.3% with SK-MEL-5 melanoma, 78.6% in the assay with UACC-62 melanoma, 97.2% in the assay on LOX IMVI melanoma and 103% with SK-MEL-28 melanoma.

As to `CCC(=O)NC(O)C(Cl)(Cl)C(C)Cl` (stereo not given), the growth in the assay with HCT-15 colon is 95.6%; in the assay on HT29 colon, 95.4%; in the assay on SNB-75 CNS it was 91.7%; in the assay with SNB-19 CNS, 98.4%; in the assay with U251 CNS, 98.6%; in the assay with PC-3 prostate, 98.2%. Besides, the growth was 97.7% with SK-MEL-5 melanoma, 97.5% in the assay with UACC-62 melanoma, 96.4% with LOX IMVI melanoma and 104% with SK-MEL-28 melanoma.

As for `O=C(Cc1ccc(Nc2ccnc(C(F)(F)F)c2)cc1)N/N=C/c1ccccc1O`, the growth is 14.6% in the assay with HCT-15 colon; 75.4% in the assay with HT29 colon; 30.8% in the assay on SNB-75 CNS; 31.1% in the assay on SNB-19 CNS; 23.8% in the assay on U251 CNS; 71.1% in the assay on PC-3 prostate. Also, the growth in the assay with SK-MEL-5 melanoma was 10.8%; with UACC-62 melanoma, 10.8%; with LOX IMVI melanoma it was 9.12% (active); in the assay with SK-MEL-28 melanoma it was 106%.

The record behind these values is PubChem BioAssay (NCI).
